Many of the other results were omitted from the sample, so hits are more common in it than they were.
Pf Dd2 growth – Plasmodium falciparum Dd2 growth inhibition; P. falciparum Dd2 growth, SYBR Green, 72 h; Potency, µM (series often up to 28.9 µM), hits mostly inhibitors; 4.3% of 120,000 active; AID 1347417; active = well fitted inhibition curve with a large enough effect; note: nearly all actives have a fitted effect of over 65% in size
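Readout: SYBR Green fluorescence, 485 nm excitation, 535 nm emission, after ~16 h lysis at 37C. Before that, Dd2-infected red cells (2.5% hematocrit) grew 72 h with compound, 29 uM top final concentration.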
Of the large screens only hits and unclear results are named; the others gave an inactive call.

COCCN1C(=O)c2ccccc2C(C(=O)NCCCOC(C)C)C12CCCCC2 (stereo not drawn)	none
COc1cc(OC)c(Nc2c3c(nc4nc(-c5cccs5)nn24)CCCC3)cc1Cl	Pf Dd2 growth 11.2µM
CCOc1ccc(CN2CCc3nc(N4CCN(c5ccccn5)CC4)ncc3C2)cc1OC	none
CCc1ccc(NC(=O)CN(c2ccc(Cl)cc2)S(=O)(=O)c2ccsc2C(=O)OC)cc1	Pf Dd2 growth 11µM
CC(C)(C)C(=O)N1CC[C@@H](CC(=O)O)[C@@H](CCN2CCN(c3ccccc3)CC2)C1	none
COc1cc(F)ccc1-c1cc(C(=O)NCc2c(C)cc(C)[nH]c2=O)c2c(c1)N(C(C)C)CCO2	none
COCCN1C(=O)c2cccn2CC1CNC(=O)Cn1nc(C(F)(F)F)cc1C (stereo not drawn)	none
C[S+](=O)([O-])c1ccc(-c2nccc3c(=O)cc(-c4ccncc4)oc23)cc1	none
CCN1CCN(c2ncc3c(n2)CCN(Cc2cc(Br)cs2)C3)CC1	Pf Dd2 growth 13µM
CC(=O)N1CCN(C(=O)C[C@@H]2c3nc(NC(=O)C4CCC4)sc3C[C@@H]3[C@](C)(CO)[C@H](O)CC[C@]32C)CC1	none
O=C1NC2(CCN(C(=O)c3ccccc3)C2)N=C1c1cccnc1 (stereo not drawn)	none
COc1ccc(Cn2ccn(Cc3cccc(C)c3)c(=O)c2=O)cc1	none
COCCOC1CCOC2(CCN(C(=O)c3n[nH]c4ccccc34)CC2)C1 (stereo not drawn)	none
CCCCN(CCCC)CCCNC(=O)c1cc(-c2ccc(Cl)s2)nc2ccccc12	Pf Dd2 growth 5.6µM
CO[C@H]1[C@H](NC(=O)Cn2nc(C)c(C)c2C)c2ccccc2C12CCNCC2	none
COCCNC(=O)[C@H]1C[C@H](Oc2ccccc2)CN1C(=O)c1ccco1	none
O=C(NCc1cccc(C(F)(F)F)c1)C1CN(c2cccc(Cl)c2)C(=O)N1 (stereo not drawn)	none
COc1ccccc1C(=O)Nc1ccc2nc(SCC(=O)N(C)c3ccccc3)sc2c1	Pf Dd2 growth 8.9µM
Cc1cn2nnc(C(=O)NCc3ccco3)c2c(=O)[nH]1	none
Cn1cccc1C(=O)N[C@@H]1CN(c2ncccn2)C[C@H]1CO	none
CCOCCCNC(=O)N1CC(Oc2ccc(-c3nc(-c4ccccc4)no3)cc2)C1	none
COC[C@@H]1CN(c2ncccn2)C[C@H]1C(=O)NCCn1cccn1	none
COc1ccc2[nH]c3c(c2c1)CCNC31CCN(C(=O)c2ccncc2)CC1	none
Cc1ccc(NC(=O)c2ncoc2-c2ccco2)cc1Cl	none
COc1cccc(NC(=O)Cn2c(=O)n(-c3ccccc3)c(=O)c3c4c(sc32)CCCC4)c1	none
COc1ccccc1-c1nccc2c(=O)cc(C3=CCOCC3)oc12	none
Cc1cn2nc(C(=O)NCc3ccc(C(C)C)cc3)cc2c(N2CCCC2)n1	none
Cc1ccc(NC(=O)C2CCCN(c3ncnc4onc(-c5ccc(F)cc5)c34)C2)c(Cl)c1 (stereo not drawn)	none
COc1ccc(Cl)cc1C(=O)N1CCCN(c2cc(-c3ccc(C)c(C)c3)[nH]n2)CC1	none
O=C(NCc1ccccc1)c1cnc2n1CCN(CC1CCCC1)CC2	none
Cn1c(C(=O)NCc2ccoc2)nc2nc(-c3ccccc3)c(Cl)cc21	none
CC(C)CCNC(=O)c1cc(-c2ccc(Br)s2)nc2ccccc12	none
C[S+](=O)([O-])N1CCn2cc(C(=O)N3CCOCC3)nc2C1	none
Cc1cnc(-c2cccnc2)n1C1CCCN(CC2CCCCC2)C1 (stereo not drawn)	Pf Dd2 growth 11µM
Cc1coc2c(C)c3oc(=O)c(CC(=O)NCc4ccccc4)c(C)c3cc12	none
COc1cccc(CN2C(=O)C3(SCC(=O)N3c3cc(C)cc(C)c3)c3ccccc32)c1 (stereo not drawn)	none
CCn1c2c(c(=O)n1Cc1ccccc1)CCN(C(=O)c1cn[nH]c1)C2	none
COc1cccc(-c2nc(N3CCOCC3)cc3c2CN(Cc2ccccc2)C3=O)c1OC	Pf Dd2 growth 11µM
CN1CC[C@H]2CN(C(=O)c3cnn(C)c3)C[C@@]2(C(=O)O)C1	none
COc1ccc(CCN2C(=O)c3[nH]nc(-c4ccccc4O)c3C2c2cccc(OC)c2)cc1 (stereo not drawn)	Pf Dd2 growth 10µM
C[S+](=O)([O-])N1CCC(Cn2ccc3c(N4CCOCC4)nc(-c4cccc5[nH]ccc45)cc32)CC1	none
CCS(=O)(=O)c1ncc(N(Cc2ccco2)Cc2ccccc2F)c(C(=O)Nc2cccc(Cl)c2)n1	Pf Dd2 growth 4µM
Cn1ccc(C(=O)N2CC(CNC(=O)Cc3ccccc3)C3(C2)CN(c2ccccc2)C3)n1 (stereo not drawn)	none
O=C(Cc1ccc(Cl)cc1)N1CCC2(CC1)CN(C1CCC1)CC2CO (stereo not drawn)	Pf Dd2 growth 8.9µM
COc1ccc(C(=O)N2CC[C@@H]3CN(S(C)(=O)=O)[C@@H]3C2)c(OC)n1	none
Cc1ccc(NC(=O)CC2Nc3cc(C)c(C)cc3NC2=O)c(C)c1 (stereo not drawn)	Pf Dd2 growth 3.2µM
COc1ccc(F)cc1-c1ncc2c(n1)OCCN(c1cccc(C(F)(F)F)c1)C2=O	none
COc1ccc(CNC(=O)CCC(=O)N2CC3CCCN3c3ccccc32)c(OC)c1 (stereo not drawn)	none
CS(=O)(=O)N1CCC(Oc2ccc(C(=O)NCCc3cnccn3)cc2Cl)CC1	none
COCCOC1CCOC2(CCN(C(=O)c3ccccc3)CC2)C1 (stereo not drawn)	none
Cc1cccc2nc(C(=O)N3CCC(n4cc(C(C)(C)O)nn4)CC3)cn12	none
CO[C@H]1COCCN(C(=O)c2cccnc2)C1	none
COc1cc(CNCCc2ccc(Cl)cc2)ccc1OCC(O)CN1CCOCC1 (stereo not drawn)	Pf Dd2 growth 11.2µM
Fc1ccc2nc(CO[C@H]3CN(CC4CC4)C[C@H]3F)[nH]c2c1	Pf Dd2 growth 11µM
CCCNC(=O)O[C@@H]1CC[C@]2(C)C(CC[C@@H](O)[C@H]2CC(=O)NCc2ccc(F)cc2)[C@]1(C)CO (stereo partly drawn)	none
Cc1cccc(-n2cc(CN3CC[C@H](CO)[C@@H](O)C3)cn2)c1	none
CN1CCCCCCN(S(=O)(=O)c2cccc(F)c2)[C@H]2CCC[C@H]2C1=O	Pf Dd2 growth 2.51µM
O=C1CS(=O)C2(CCNCC2)N1Cc1cccc(F)c1 (stereo not drawn)	none
O=C(Nc1nn(-c2cccc(F)c2)c2cccc(N3CCOCC3)c12)C1CCC1	none
CCOc1ccccc1NC(=O)N1CC(c2nnc(-c3ccncc3)o2)C2(CCOCC2)C1 (stereo not drawn)	none
C=CCNC(=O)C1CCCN(S(=O)(=O)c2ccccc2)CCC(=O)NCC1 (stereo not drawn)	none
COc1cc(NC(=O)Cn2cc(S(=O)(=O)c3ccccc3)c(=O)c3ccccc32)cc(OC)c1	none
Cc1ccc(NC(=O)N2CCC(CCNC(=O)Cc3cccc(F)c3)CC2)cc1	none
COCCc1noc([C@@H]2CN(C(=O)CC3=CCCCC3)C[C@H]2CO)n1	none
COc1ccc(C(CNC(=O)c2oc3ccc(C)cc3c2C)N2CCOCC2)cc1 (stereo not drawn)	none
Clc1ccc(Nc2cnc3ccc(-c4ccccc4)nn23)nc1	none
CC(C)(C)C1CCc2nc(NC(=O)Cc3ccc(Cl)cc3)sc2C1 (stereo not drawn)	Pf Dd2 growth 10µM
COc1cccc(NC(=O)N(Cc2cn(C)c3ccccc23)C2CCCCC2)c1	Pf Dd2 growth 2.8µM
O=C(NCc1ccco1)NC1CC(=O)N(CCCc2ccccc2)C1 (stereo not drawn)	none
COc1cncc(Nc2cnc3ccc(N(C)Cc4ccc(F)cc4)nn23)c1	none

Assay outcomes (PubChem BioAssay)
